In PubChem BioAssay (EPA / NIEHS):
Results filed as inconclusive are left out. The source made the active and inactive calls. Rule for the calls, unless noted: active = hit-call score of the fitted dose curve at least 0.9, where 1 is the maximum; inactive = score below 0.9.

Experiments:
[1] = target: Retinoic acid receptor RXR-alpha (Homo sapiens) (UniProt P19793); assay: ATG_RXRa_TRANS: Attagene TRANS-FACTORIAL HepG2 Assay for human Retinoid X Receptor alpha (RXRa) (AID 2283012; active = hit-call score of the fitted dose curve at least 0.9, where 1 is the maximum)
Sequence of Retinoic acid receptor RXR-alpha (Homo sapiens) (P19793 whole entry, looked up, the tested form may be a part): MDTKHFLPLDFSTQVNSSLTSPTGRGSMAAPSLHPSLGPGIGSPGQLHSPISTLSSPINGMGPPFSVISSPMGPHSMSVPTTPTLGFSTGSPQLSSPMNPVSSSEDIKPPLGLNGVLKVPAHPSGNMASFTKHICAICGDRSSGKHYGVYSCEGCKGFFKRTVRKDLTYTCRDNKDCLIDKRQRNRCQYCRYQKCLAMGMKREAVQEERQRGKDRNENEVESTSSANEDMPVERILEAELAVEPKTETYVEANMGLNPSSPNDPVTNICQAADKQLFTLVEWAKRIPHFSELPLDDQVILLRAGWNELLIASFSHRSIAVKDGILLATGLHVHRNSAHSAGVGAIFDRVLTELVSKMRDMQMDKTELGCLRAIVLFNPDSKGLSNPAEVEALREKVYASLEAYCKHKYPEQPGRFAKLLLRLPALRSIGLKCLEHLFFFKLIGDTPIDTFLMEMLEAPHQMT
Summary of the method: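 Cells (HepG2) carried transiently transfected GAL4-responsive reporter units. Following a 24 h chemical incubation, reporter mRNA induction was read via RT-PCR fragment analysis; DMSO served as negative control and baseline.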

[2] = target: human Retinoid X Receptor beta (RXRb), RXRB (gene 6257) (UniProt P28702); assay: ATG_RXRb_TRANS: Attagene TRANS-FACTORIAL HepG2 Assay for human Retinoid X Receptor beta (RXRb) (AID 2283013; active = hit-call score of the fitted dose curve at least 0.9, where 1 is the maximum)
Sequence of human Retinoid X Receptor beta (RXRb), RXRB (gene 6257) (P28702 whole entry, looked up): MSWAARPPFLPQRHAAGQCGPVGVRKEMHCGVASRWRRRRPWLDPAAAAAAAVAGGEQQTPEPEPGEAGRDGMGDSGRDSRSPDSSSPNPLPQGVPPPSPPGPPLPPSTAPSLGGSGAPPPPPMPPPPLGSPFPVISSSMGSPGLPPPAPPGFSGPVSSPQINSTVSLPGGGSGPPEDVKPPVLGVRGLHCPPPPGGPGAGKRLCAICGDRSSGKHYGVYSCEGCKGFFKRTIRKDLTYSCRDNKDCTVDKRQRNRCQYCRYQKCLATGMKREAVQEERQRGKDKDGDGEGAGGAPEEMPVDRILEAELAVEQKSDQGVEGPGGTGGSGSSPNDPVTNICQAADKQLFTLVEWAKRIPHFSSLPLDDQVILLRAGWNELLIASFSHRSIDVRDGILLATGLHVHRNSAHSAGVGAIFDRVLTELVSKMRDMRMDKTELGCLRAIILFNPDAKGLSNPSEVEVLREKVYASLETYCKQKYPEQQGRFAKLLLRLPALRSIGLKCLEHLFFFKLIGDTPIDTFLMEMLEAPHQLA
Summary of the method: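 Multiplexed TRANS reporter assay in HepG2; 24 h dosing; reporter mRNA by RT-PCR/CE fluorescence; gain-of-signal relative to DMSO.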

[3] = read-out: E-selectin (Homo sapiens) (UniProt P16581); assay: BSK_3C_Eselectin: BioMAP Diversity Plus: 3C Assay for Eselectin Biomarker Activity (AID 2283015); settings: primary human endothelial cells (HUVEC); actives raise or lower the signal
Summary of the method: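 Endpoint derived by bidirectional fitting against DMSO vehicle; signal is ELISA-detected E-selectin from primary HUVEC at 24 h post-dosing, with parallel SRB staining (0.1% SRB, 560 nm) flagging cytotoxicity.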

[4] = read-out: Interleukin-1 alpha (IL1a), IL1A (gene 3552); assay: BSK_BE3C_IL1a: BioMAP Diversity Plus: BE3C Assay for Interleukin-1 alpha (IL1a) Biomarker Activity (AID 2283016); settings: primary human bronchial epithelial cells; actives raise or lower the signal
Summary of the method: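 Cultures of primary human bronchial epithelial cells receive test chemical. After 24 h, IL-1a is quantified by ELISA, while parallel wells are fixed in TCA and SRB-stained for total protein. Changes in either direction are fitted relative to DMSO.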

[5] = read-out: Monocyte Chemoattractant Protein-1 (MCP1), CCL2 (gene 6347); assay: BSK_3C_MCP1: BioMAP Diversity Plus: 3C Assay for Monocyte Chemoattractant Protein-1 (MCP1) Biomarker Activity (AID 2283017); settings: primary human endothelial cells (HUVEC); actives raise or lower the signal
Summary of the method: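 Using human vascular primary endothelium, researchers measured MCP-1 by ELISA 24 h after treatment, with DMSO serving as negative control for bidirectional fitting.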

[6] = read-out: Monocyte Chemoattractant Protein-1 (MCP1), CCL2 (gene 6347); assay: BSK_4H_MCP1: BioMAP Diversity Plus: 4H Assay for Monocyte Chemoattractant Protein-1 (MCP1) Biomarker Activity (AID 2283018); settings: primary human endothelial cells (HUVEC); actives raise or lower the signal
Summary of the method: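 Readout: MCP-1 ELISA on compound-treated HUVEC, sampled 24 h post-dosing. Baseline and negative control DMSO; bidirectional fit. Overt toxicity checked alongside by sulforhodamine B protein staining at time of biomarker measurement.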

[7] = read-out: Human Leukocyte Antigen - DR isotype (HLADR), HLA-DRA (gene 3122); assay: BSK_3C_HLADR: BioMAP Diversity Plus: 3C Assay for Human Leukocyte Antigen - DR isotype (HLADR) Biomarker Activity (AID 2283019); settings: primary human endothelial cells (HUVEC); actives raise or lower the signal
Summary of the method: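 Compound added to primary HUVEC cultures, 24 h incubation, then HLA-DR determined by ELISA; endpoint derived by bidirectional fitting relative to DMSO negative control.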

[8] = read-out: Interleukin-8 (IL8), CXCL8 (gene 3576); assay: BSK_3C_IL8: BioMAP Diversity Plus: 3C Assay for Interleukin-8 (IL8) Biomarker Activity (AID 2283020); settings: primary human endothelial cells (HUVEC); actives raise or lower the signal
Summary of the method: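 Human vascular endothelial cells (umbilical vein) in the 3C system; IL-8 level detected by ELISA at 24 h post-dose, with DMSO as baseline.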

[9] = read-out: Monokine induced gamma interferon (MIG), CXCL9 (gene 4283); assay: BSK_3C_MIG: BioMAP Diversity Plus: 3C Assay for Monokine induced gamma interferon (MIG) Biomarker Activity (AID 2283021); settings: primary human endothelial cells (HUVEC); actives raise or lower the signal;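 for AC50: MIG protein level measured by immunoassay in the treated endothelial cultures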
Summary of the method: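 After 24 h of treatment, human umbilical vein endothelial cultures (3C system) had their MIG biomarker level determined by ELISA, with DMSO serving as negative control.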

[10] = target: human Vitamin D Receptor (VDR), VDR (gene 7421) (UniProt P11473); assay: ATG_VDR_TRANS: Attagene TRANS-FACTORIAL HepG2 Assay for human Vitamin D Receptor (VDR) (AID 2283022; active = hit-call score of the fitted dose curve at least 0.9, where 1 is the maximum)
Sequence of human Vitamin D Receptor (VDR), VDR (gene 7421) (P11473 whole entry, looked up): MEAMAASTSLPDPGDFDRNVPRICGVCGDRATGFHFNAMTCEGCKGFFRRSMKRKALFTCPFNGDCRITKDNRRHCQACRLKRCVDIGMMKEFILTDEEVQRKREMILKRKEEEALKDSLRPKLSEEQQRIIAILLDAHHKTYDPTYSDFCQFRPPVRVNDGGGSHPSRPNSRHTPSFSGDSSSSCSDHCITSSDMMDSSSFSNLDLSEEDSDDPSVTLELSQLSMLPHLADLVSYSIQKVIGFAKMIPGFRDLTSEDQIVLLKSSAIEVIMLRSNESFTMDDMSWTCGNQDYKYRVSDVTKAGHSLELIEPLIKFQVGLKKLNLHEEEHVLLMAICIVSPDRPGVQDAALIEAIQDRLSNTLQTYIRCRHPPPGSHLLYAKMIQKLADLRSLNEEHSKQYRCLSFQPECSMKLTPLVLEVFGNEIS
Summary of the method: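 Multiplexed TRANS reporter in HepG2; 24 h treatment; reporter mRNA by RT-PCR plus capillary electrophoresis; upregulation scored relative to DMSO.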

[11] = BSK_3C_SRB: Viability Assessment in the BioMAP Diversity Plus: 3C Assay (AID 2283023); settings: primary human endothelial cells (HUVEC);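 note: cells read 24 h after compound dosing; fitted both ways against DMSO so a hit may be signal rise or drop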
Summary of the method: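 Overt cytotoxicity is gauged in parallel confluent HUVEC cultures by SRB total-protein staining at the time of biomarker measurement, 24 h after dosing. Gain or loss of signal is fitted versus DMSO.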

[12] = read-out: Matrix Metallopeptidase 1 (MMP1), MMP1 (gene 4312); assay: BSK_BE3C_MMP1: BioMAP Diversity Plus: BE3C Assay for Matrix Metallopeptidase 1 (MMP1) Biomarker Activity (AID 2283024); settings: primary human bronchial epithelial cells; actives raise or lower the signal
Summary of the method: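 Dose cells, wait 24 h, run MMP1 ELISA; cells are human bronchial epithelial primaries. Both increases and decreases relative to DMSO counted.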

[13] = BSK_3C_Vis: BioMAP Diversity Plus: 3C Assay for Morphology Visualization (AID 2283025); settings: primary human endothelial cells (HUVEC);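 note: fitted both ways so gain or loss versus DMSO counts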;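 for AC50: light microscopy image of cell morphology used as background control; cells imaged 24 h after dosing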
Summary of the method: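 Endothelial cells from human umbilical vein were treated with test chemicals for 24 h and inspected by light microscopy for changes in cell conformation.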

[14] = read-out: Pselectin, SELP (gene 6403); assay: BSK_4H_Pselectin: BioMAP Diversity Plus: 4H Assay for Pselectin Biomarker Activity (AID 2283026); settings: primary human endothelial cells (HUVEC); actives raise or lower the signal
Summary of the method: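 Human vascular endothelium from umbilical vein; P-selectin measured by ELISA at 24 h post-dose, with cytotoxicity checked by sulforhodamine B total-protein staining in parallel cultures (0.1% SRB after 10% TCA fixation, read at 560 nm).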

[15] = read-out: Thrombomodulin, THBD (gene 7056); assay: BSK_3C_Thrombomodulin: BioMAP Diversity Plus: 3C Assay for Thrombomodulin Biomarker Activity (AID 2283029); settings: primary human endothelial cells (HUVEC); actives raise or lower the signal
Summary of the method: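 Thrombomodulin ELISA, human primary HUVEC, 24 h post-dose; data fitted in both directions relative to DMSO.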

[16] = read-out: Urokinase-type plasminogen activator receptor (uPAR), PLAUR (gene 5329); assay: BSK_4H_uPAR: BioMAP Diversity Plus: 4H Assay for Urokinase-type plasminogen activator receptor (uPAR) Biomarker Activity (AID 2283030); settings: primary human endothelial cells (HUVEC); actives raise or lower the signal
Summary of the method: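 Endpoint derived via bidirectional curve fitting against DMSO baseline; readout was ELISA detection of uPAR on umbilical vein endothelial cells at 24 h post-treatment, with SRB-stained parallel cultures assessing cytotoxicity.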

[17] = read-out: Vascular endothelial growth factor receptor 2 (Homo sapiens) (UniProt P35968); assay: BSK_4H_VEGFRII: BioMAP Diversity Plus: 4H Assay for Vascular endothelial growth factor receptor 2 (VEGFR2) Biomarker Activity (AID 2283031); settings: primary human endothelial cells (HUVEC); actives raise or lower the signal;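 for AC50: cell-surface VEGFR2 protein level quantified by ELISA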
Summary of the method: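 In this multiplexed HUVEC system, biomarker ELISA was performed after 24 h chemical exposure. Parallel SRB staining (TCA fixation, 560 nm) tracked cytotoxicity; DMSO served as baseline.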

[18] = BSK_4H_SRB: Viability Assessment in the BioMAP Diversity Plus: 4H Assay (AID 2283027); settings: primary human endothelial cells (HUVEC);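 note: cells exposed to compound for 24 h before staining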
Summary of the method: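 Absorbance at 560 nm of SRB-stained total protein served as the viability read-out in confluent primary human umbilical vein endothelium 24 h after chemical treatment. Curves were fitted bidirectionally against DMSO as negative control.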

[19] = target: human Thyroid Receptor alpha (THRa1), THRA (gene 7067) (UniProt P10827); assay: ATG_THRa1_TRANS: Attagene TRANS-FACTORIAL HepG2 Assay for human Thyroid Receptor alpha (THRa1) (AID 2283014; active = hit-call score of the fitted dose curve at least 0.9, where 1 is the maximum)
Sequence of human Thyroid Receptor alpha (THRa1), THRA (gene 7067) (P10827 whole entry, looked up, the tested form may be a part): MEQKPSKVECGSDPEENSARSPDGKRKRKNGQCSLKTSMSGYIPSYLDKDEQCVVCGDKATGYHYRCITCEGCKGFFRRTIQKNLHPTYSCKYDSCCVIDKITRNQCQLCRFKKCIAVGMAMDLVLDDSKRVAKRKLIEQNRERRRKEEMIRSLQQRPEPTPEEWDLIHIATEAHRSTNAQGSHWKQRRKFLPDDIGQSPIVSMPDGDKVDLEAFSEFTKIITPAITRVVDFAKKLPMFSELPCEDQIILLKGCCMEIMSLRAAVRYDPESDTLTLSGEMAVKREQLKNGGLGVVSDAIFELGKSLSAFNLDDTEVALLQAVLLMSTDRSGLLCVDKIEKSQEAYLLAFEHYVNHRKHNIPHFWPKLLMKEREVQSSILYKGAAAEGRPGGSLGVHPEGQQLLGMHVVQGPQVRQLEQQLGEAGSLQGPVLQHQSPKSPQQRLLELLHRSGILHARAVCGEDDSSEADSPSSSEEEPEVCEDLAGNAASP
Summary of the method: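 Measured here is mRNA from a GAL4-UAS reporter in transfected HepG2 cells carrying a Gal4-fused receptor, 24 h post-dose. DMSO served as negative control and baseline.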

[20] = BSK_BE3C_SRB: Viability Assessment in the BioMAP Diversity Plus: BE3C Assay (AID 2283028); settings: primary human bronchial epithelial cells;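 note: measured 24 h after chemical dosing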
Summary of the method: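 SRB total-protein staining (0.1%, after TCA fixation) of chemically dosed human bronchial epithelial primary cells at 24 h; DMSO serves as the negative control for bidirectional curve fitting.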

Measured: AC50

Sequence of E-selectin (Homo sapiens) (P16581 whole entry, looked up): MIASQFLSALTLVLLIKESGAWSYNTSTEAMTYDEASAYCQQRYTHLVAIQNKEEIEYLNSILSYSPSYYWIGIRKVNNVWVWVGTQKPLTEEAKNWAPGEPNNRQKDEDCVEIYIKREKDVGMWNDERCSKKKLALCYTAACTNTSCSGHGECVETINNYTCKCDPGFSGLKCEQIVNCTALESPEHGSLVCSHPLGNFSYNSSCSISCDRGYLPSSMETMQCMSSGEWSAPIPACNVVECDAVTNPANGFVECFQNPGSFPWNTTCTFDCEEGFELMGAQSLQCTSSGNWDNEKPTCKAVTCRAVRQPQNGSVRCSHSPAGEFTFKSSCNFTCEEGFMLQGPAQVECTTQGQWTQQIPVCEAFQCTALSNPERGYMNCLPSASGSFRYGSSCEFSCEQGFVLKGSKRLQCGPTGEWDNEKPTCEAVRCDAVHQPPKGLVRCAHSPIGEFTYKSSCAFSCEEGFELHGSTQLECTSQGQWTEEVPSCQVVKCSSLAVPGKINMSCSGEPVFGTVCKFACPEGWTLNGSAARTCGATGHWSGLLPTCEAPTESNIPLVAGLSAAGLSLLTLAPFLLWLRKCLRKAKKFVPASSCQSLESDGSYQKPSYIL

c1ccc2c(c1)Cc1ccccc1-2
active: [2] 61.7 µM
not listed: [18] | [19] | [20]
inactive: all other assays above

NC(=O)N(O)[C@@H]1C=C[C@H](Oc2cccc(Oc3ccc(F)cc3)c2)C1
active: [11] 9.5 µM
not listed: [1] | [18] | [19] | [20]
inactive: all other assays above

Cc1cc(C)c(O)c(C)c1
not listed: [1] | [4] | [10] | [19] | [20]
inactive: all other assays above

CCCOc1sc(C(=O)N2CCC(c3cc(CN)ccc3F)CC2)c(C)c1Br
inactive: [1] | [2] | [10]
active: [3] 11.1 µM | [5] 7.57 µM | [6] 9.52 µM | [7] 7.77 µM | [8] 8.8 µM | [9] 11.1 µM | [11] 5 µM | [12] 11.1 µM | [13] 8.81 µM | [14] 6.2 µM | [15] 4.5 µM | [16] 6.64 µM | [17] 4.78 µM

Oc1cccc(O)c1
not listed: [2] | [4] | [19] | [20]
inactive: all other assays above

N#C[C@@H]1CC(F)(F)CN1C(=O)CNC1CC2CCC(C1)N2c1ncccn1 (stereo partly drawn)
active: [5] 4.85 µM | [7] 2.58 µM | [8] 7.55 µM | [11] 8.06 µM | [13] 5.57 µM
not listed: [10] | [18] | [19] | [20]
inactive: all other assays above

CN1CCC[C@H]1c1cccnc1
not listed: [2] | [4] | [18]
inactive: all other assays above

O=[N+]([O-])c1ccc(O)cc1
not listed: [1] | [2] | [10] | [18] | [19]
inactive: all other assays above
